These results are taken from PubChem BioAssay (NCATS).

Results filed as inconclusive are left out. Entries that show only a call come without a potency. Activity calls are given as the source filed them. The call rests on the fitted dose curve.
Potency means the concentration at half of the fitted maximal effect.

The assay in a line: Cytotoxicity counterscreen for inhibitors of SARS-CoV-2 cell entry (AID 1645845). Further: nearly all actives have a fitted effect of over 50% in size. The conditions noted are these: cell viability (SARS-CoV-2 entry assay cells); series mostly up to 57.1 µM. An excerpt: Assay Provider: Wei Zheng, Ph.D.
National Center for Advancing Translational Sciences, National Institute of Health, Rockville, MD.
SARS-CoV-2 spike protein, within the viral envelope, mediates viral attachment and infection of host cells. The SARS-CoV-2 spike protein specifically binds to the host receptor ACE2 (Angiotensin-converting enzyme 2). This interaction promotes endocytosis of the viral particle, additional events lead to viral-host cell membrane fusion and release of the viral contents, allowing viral replication.
While SARS-CoV-2 requires BSL-3 facilities for live virus work, pseudo-typed partices (PP) that incorporate SARS-CoV-2 spike proteins without replication elements could facilitate studies on viral entry mechanisms in a BSL-2 setting. This PP cell entry assay could also enable screening of small molecule compound libraries in BSL-2 setting to identify inhibitors of SARS-CoV-2 cell entry. To eliminate false positive compounds, ATP content cytotoxicity assay was screened in the same cell line.
SEQUENCE No. (e.g., 1, 2, 3, etc.); […] (e.g., Cells, Incubation, Reagent, etc.); VALUE and DESCRIPTION.
1. Cells. Seed 1500 HEK293-ACE2 cells (Expi293F with stable expression of human ACE2) in 2 uL/well media (DMEM, 10% FBS, 1x L-glutamine, 1x Pen/Strep, 1 ug/ml puromycin) in white 1536-well assay plates (Greiner #782073).
2. Incubation. Incubate at 37 C with 5% CO2 overnight (~16 h).
3. Compounds. Dispense 23 nL/well compounds in DMSO via pin transfer.
4. Incubation. Incubate for 1 h at 37C 5% CO2.
5. Reagent. Dispense 2 uL/well of media (DMEM, 10% FBS, 1x L-glutamine, 1x Pen/Strep, 1 ug/ml puromycin).
6. Incubation. Incubate at for 48h at 37C 5% CO2
7. Reagent. Dispense 4 uL/well of ATPLite 1step luminescence assay reagent (PerkinElmer #6016739).
8. Incubation. Incubate for 15 min at room temperature.
9. Detection. Read luminescence signal (Viewlux plate reader, PerkinElmer). Data was normalized with wells containing cells as 100%, and wells without cells (media only control) as 0%.
(The purpose of a counterscreen is to sort out artefacts and off-target activity.)
As to `C/C(O)=C(\C#N)C(=O)Nc1ccc(C(F)(F)F)cc1`, the Potency is 8.91 µM (active).
On the same count and under the same terms, the same measure for `O=C(OC[C@H]1O[C@@H](OC(=O)c2cc(O)c(O)c(O)c2)[C@H](O)[C@@H](OC(=O)c2cc(O)c(O)c(O)c2)[C@@H]1O)c1cc(O)c(O)c(O)c1`: “inactive”; for `C[C@@H](C1CC[C@@]2(O)C3=CC(=O)[C@@H]4C[C@@H](O)[C@@H](O)C[C@]4(C)[C@H]3CC[C@]12C)[C@H](O)CCC(C)(C)O` (stereo not given in full): “inactive”; for `Cc1nc(NC(=O)N2CCC[C@H]2C(N)=O)sc1-c1csc(C(C)(C)C)n1`: “inactive”.
`CCCN(CC)C(CC)C(=O)Nc1c(C)cccc1C` (stereo not given): the Potency result is “inactive”.
On the same count and under the same terms, the result for `CN(C(=O)/C=C/c1ccoc1)[C@@H]1CC[C@@]2(O)[C@H]3Cc4ccc(O)c5c4[C@@]2(CCN3CC2CC2)[C@H]1O5` reads “inactive”; that for `O=C(Nc1cnn2ccc(N3CCC[C@@H]3c3cc(F)ccc3F)nc12)N1CC[C@H](O)C1`, “inactive”; that for `NC(=S)N/N=C/c1ncccc1N`, “inactive”.
Same read-out and setting: the result for `CO[C@H]1C[C@@H]2CC[C@@H](C)[C@@](O)(O2)C(=O)C(=O)N2CCCC[C@H]2C(=O)O[C@H]([C@H](C)C[C@@H]2CC[C@@H](OCCO)[C@H](OC)C2)CC(=O)[C@H](C)/C=C(/C)[C@@H](O)[C@@H](OC)C(=O)[C@H](C)C[C@H](C)/C=C\C=CC=C1C` reads “inactive”.
As to `CC(C)OC(=O)CCC/C=C\C[C@@H]1[C@@H](CC[C@@H](O)CCc2ccccc2)[C@H](O)C[C@@H]1O`, the activity change, negative = cytotoxicity is -2.53% [at 11.3 µM] (inactive).
As for `CC(=O)CCC1C(=O)N(c2ccccc2)N(c2ccccc2)C1=O`, the Potency result was “inactive”.
The same measure, in the same setting: the result for `Nc1nccc(-c2c(-c3ccc(F)cc3)ncn2C2CCN(Cc3ccon3)CC2)n1` reads “inactive”; that for `CCCC1C(=O)N2C(N(C)C)=Nc3ccc(C)cc3N2C1=O` (stereo not given), “inactive”; that for `CC(C)=CCC/C(C)=C/CC/C(C)=C/CSc1ccccc1C(=O)O`, “inactive”.
On the same count and under the same terms, the same measure for `O=C(O[C@H]1C[N+]2(CCCOc3ccccc3)CCC1CC2)C(O)(c1cccs1)c1cccs1`: “inactive”; for `Cc1cc(C)c(S(=O)(=O)N(CCc2cccc(Br)c2)Cc2ccc(-c3cccc(S(C)(=O)=O)c3)cc2)c(C)c1`: “inactive”.
On to `COc1cc(/C=C/C(=O)CC(=O)/C=C/c2ccc(O)c(OC)c2)ccc1O`, for which the Potency is 31.6 µM (active).
Still for that read-out and setting: the same measure for `CCOc1nc2cccc(C(=O)OC(C)OC(=O)OC3CCCCC3)c2n1Cc1ccc(-c2ccccc2-c2nn[nH]n2)cc1` (stereo not given): “inactive”.
In the case of `CN[C@@H]1[C@H](O)[C@H](O[C@@H]2[C@H](O)[C@@H](O[C@H]3O[C@H]([C@@H](C)NC)CC[C@H]3N)[C@@H](N)C[C@H]2N)OC[C@]1(C)O`, the activity change, negative = cytotoxicity is -14.3% [at 11.3 µM] (inactive).
As to `CN1c2c(nc(N)[nH]c2=O)NC[C@@H]1CNc1ccc(C(=O)N[C@@H](CCC(=O)O)C(=O)O)cc1`, the outcome is “inactive [at 5.25 µM]”.
As for `CCC[C@H](NC(=O)[C@@H]1[C@H]2CCC[C@H]2CN1C(=O)[C@@H](NC(=O)[C@@H](NC(=O)c1cnccn1)C1CCCCC1)C(C)(C)C)C(=O)C(=O)NC1CC1`, the Potency result was “inactive”.
`Cc1c(CN2CCN(C(=O)[C@H](C)O)CC2)sc2c(N3CCOCC3)nc(-c3cnc(N)nc3)nc12`: the Potency result is “inactive”.
Still for that read-out and setting: the result for `C=C/C=C/CC1=C(C)[C@H](OC(=O)[C@H]2[C@H](/C=C(\C)C(=O)OC)C2(C)C)CC1=O` reads “inactive”; that for `CCCCc1cc2c(=O)c(C(=O)OC)c[nH]c2cc1OCc1ccccc1`, “inactive”; that for `N#Cc1cc(-c2n[nH]c(-c3ccncc3)n2)ccn1`, “inactive”.
Still for that read-out and setting: the same measure for `CC(=O)c1ccc2c(c1)N(CCCN1CCN(CCO)CC1)c1ccccc1S2`: “inactive”; for `CCCCC(=O)OCC(=O)[C@]1(O)Cc2c(O)c3c(c(O)c2[C@@H](O[C@H]2C[C@H](NC(=O)C(F)(F)F)[C@H](O)[C@H](C)O2)C1)C(=O)c1c(OC)cccc1C3=O`: “inactive”.
On the same count and under the same terms, the same measure for `O=C(O)c1cc(O)c2c(c1)[C@H]([C@H]1c3cc(C(=O)O)cc(O)c3C(=O)c3c(O[C@@H]4O[C@H](CO)[C@@H](O)[C@H](O)[C@H]4O)cccc31)c1cccc(O[C@@H]3O[C@H](CO)[C@@H](O)[C@H](O)[C@H]3O)c1C2=O`: “inactive”.
With `Cc1noc(-c2ccc(-c3ccc(C4(C(=O)O)CC4)cc3)cc2)c1NC(=O)O[C@H](C)c1ccccc1`, the Potency entry was “inactive”.
Same read-out and setting: the same measure for `CCOC(=O)c1c[nH]c2cc(OCC(C)C)c(OCC(C)C)cc2c1=O`: “inactive”; for `COC(=O)N[C@H](C(=O)N1CCC[C@H]1C(=O)Nc1ccc([C@@H]2CC[C@@H](c3ccc(NC(=O)[C@@H]4CCCN4C(=O)[C@@H](NC(=O)OC)C(C)C)cc3)N2c2ccc(C(C)(C)C)cc2)cc1)C(C)C`: “inactive”.
As to `CN1C2CC[C@@H]1CC(OC(=O)[C@H](CO)c1ccccc1)C2` (stereo not given in full), the Potency entry was “inactive”.
Still for that read-out and setting: the result for `Cc1ccc(/C(=C\CN2CCCC2)c2cccc(/C=C/C(=O)O)n2)cc1` reads “inactive”; that for `O=c1[nH]c([C@@H]2CCCN2)nc2c1oc1ccc(Cl)cc12`, “inactive”; that for `Cc1ccc(C(=O)Nc2ccc(Oc3cc4cnn(C)c4cc3-c3cn[nH]c3)c(F)c2)c(=O)n1-c1ccc(F)cc1`, “inactive”.
Still for that read-out and setting: the same measure for `CCc1c(-c2ccccc2C)nc2c(C#N)c[nH]n2c1=O`: “inactive”; for `CN1CC(O)c2cc(N=NC(=N)N)c(O)cc21` (stereo not given): “inactive”; for `O=C(/C=C\n1cnc(-c2cc(C(F)(F)F)cc(C(F)(F)F)c2)n1)NNc1cnccn1`: “inactive”.
Still for that read-out and setting: the same measure for `C[C@@H]1N=C(N)NC(N(C)C)=N1`: “inactive”; for `O=C1CCC(=O)N1CO`: “inactive”.
